An excerpt weighted towards active compounds, which were near 11% of everything screened.
HPGD inh = qHTS Assay for Inhibitors of HPGD (15-Hydroxyprostaglandin Dehydrogenase); 15-hydroxyprostaglandin dehydrogenase [NAD(+)] (Homo sapiens), P15428; purified HPGD, NADH fluorescence kinetic, PGE2 substrate; Potency, µM, inactives show top-dose activity change, negative = inhibition, actives largely listed as inhibitors; hit rate 4.3% among 150,000; further: potency means the concentration at half of the fitted maximal effect
Target sequence (P15428 whole entry, looked up): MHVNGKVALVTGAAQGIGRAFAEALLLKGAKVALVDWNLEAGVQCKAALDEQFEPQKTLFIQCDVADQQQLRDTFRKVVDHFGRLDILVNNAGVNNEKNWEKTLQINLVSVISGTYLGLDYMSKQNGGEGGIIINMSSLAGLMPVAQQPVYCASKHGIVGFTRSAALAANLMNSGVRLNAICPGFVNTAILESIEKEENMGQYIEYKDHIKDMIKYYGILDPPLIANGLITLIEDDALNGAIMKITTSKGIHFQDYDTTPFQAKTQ
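20 nM HPGD preincubated 15 min at room temperature with compound in 50 mM Tris-HCl pH 8, 0.01% Tween 20. Started with 1 mM NAD+ and 30 uM prostaglandin E2; NADH fluorescence (360/450 nm) read 5 times over 30-s intervals, last minus first.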
IMPase Li inh = qHTS Assay for Identifying the Cell-Membrane Permeable IMPase Inhibitors: Potentiation with Lithium; CHO-M1 cells, IP1 TR-FRET (IP-One), carbachol + lithium; Potency, µM (doses to about 59.4 µM), for the others: at the highest dose activity, negative = IMPase inhibition, most hits filed as inhibitors; hit rate 0.35% among 210,000; AID 1457, 2008; active means well fitted curve in the direction sought with a large enough effect; inconclusive means small, poorly fitted or top-dose-only effect, or another doubt; inactive means no such curve, though single readings can be large; an effect the other way counts as inactive or inconclusive;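 further: IP1 builds up when IMPase is blocked and the TR-FRET signal falls; potency means the concentration at half of the fitted maximal effect; plate controls were basal vehicle for no effect and high inhibitor control for full effect; nearly all actives have a fitted effect of over 50% in size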
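CHO cells stably expressing M1 receptor (2000/well) were cultured 16–30 h, then exposed to compounds with a small lithium addition for 30 min at 37C. IP1 was measured by TR-FRET competition; AC50 from Hill fits.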
NPSR antagonist = qHTS Assay for Antagonists of the Neuropeptide S Receptor: cAMP Signal Transduction; AID 1461, 2008; CHO-NPSR cells, cAMP TR-FRET, antagonist mode; hit rate 1% among 220,000; Potency, µM (highest dose often 38.3 µM), for the others: at the top dose activity change, negative = inhibition, most hits filed as inhibitors; active means well fitted curve in the direction sought with a large enough effect; inconclusive means small, poorly fitted or top-dose-only effect, or another doubt; inactive means no such curve, though single readings can be large; an effect the other way counts as inactive or inconclusive; further: potency means the concentration at half of the fitted maximal effect; nearly all actives have a fitted effect of over 50% in size
IMPase cell inh = qHTS Assay for Identifying the Cell-Membrane Permeable IMPase Inhibitors | Inositol monophosphatase 1 (Rattus norvegicus), P97697 | CHO-M1 cells, IP1 accumulation, HTRF TR-FRET ratio | inhibition (IP1 accumulation), % at 46.1 µM | 120,000 tested, under 10 active | AID 901, 2007; active means well fitted curve in the direction sought with a large enough effect in the signal ratio, not every such curve was filed as active; inconclusive means small, poorly fitted or top-dose-only effect, or a change in a side signal; inactive means no such curve, though single readings can be large or run the other way; the % refers to the signal ratio;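 further: cells stimulated with carbachol in lithium chloride buffer; plate controls were DMSO basal wells for no effect and reference inhibitor wells for full effect; higher means more IMPase inhibition seen as more IP1 and lower FRET ratio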
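Cellular IMPase inhibition is scored as a rise in cytosolic IP1, detected by competitive TR-FRET between d2-labelled IP1 and a europium anti-IP1 antibody. M1-expressing CHO cells were stimulated with carbachol for 30 min at 37C, with lithium (50 mM LiCl) present in the buffer.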
ALDH1A1 block = qHTS Assay for Inhibitors of Aldehyde Dehydrogenase 1 (ALDH1A1) | Aldehyde dehydrogenase 1A1 (Homo sapiens), P00352 | Purified ALDH1A1, NADH fluorescence, propionaldehyde substrate | Potency, µM (series often up to 75.3 µM), without a hit: at the top dose activity, negative = inhibition, usual class: inhibitors | hit rate 7.3% among 220,000 | AID 1030, 2008;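 further: potency means the concentration at half of the fitted maximal effect; plate controls were no enzyme wells and a reference inhibitor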
Target sequence (P00352 whole entry, looked up): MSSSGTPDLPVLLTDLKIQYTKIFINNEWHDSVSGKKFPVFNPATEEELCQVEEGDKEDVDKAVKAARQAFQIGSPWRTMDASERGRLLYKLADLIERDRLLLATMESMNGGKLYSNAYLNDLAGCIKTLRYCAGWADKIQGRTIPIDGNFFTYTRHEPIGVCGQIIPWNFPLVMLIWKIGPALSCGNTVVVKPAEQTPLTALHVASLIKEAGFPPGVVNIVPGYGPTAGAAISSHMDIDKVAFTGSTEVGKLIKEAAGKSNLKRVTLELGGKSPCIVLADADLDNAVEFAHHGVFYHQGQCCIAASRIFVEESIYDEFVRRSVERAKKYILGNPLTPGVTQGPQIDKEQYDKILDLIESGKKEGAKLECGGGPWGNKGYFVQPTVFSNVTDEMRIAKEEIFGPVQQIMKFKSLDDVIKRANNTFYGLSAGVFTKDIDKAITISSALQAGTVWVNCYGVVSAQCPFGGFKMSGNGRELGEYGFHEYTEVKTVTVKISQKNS
PNC inhibitor = High Content Assay for Compounds that inhibit the Assembly of the Perinucleolar Compartment | PC3M PTB-GFP, PNC prevalence imaging, 16 h; hits give low values | activity change (PNC), negative = inhibition, % at 10 µM | hit rate 3.1% among 140,000;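 active means readout at or below -70, meaning at least 70% loss of cells showing the perinucleolar compartment, a nuclear body marking cancer cells; inconclusive means readout between -30 and a set limit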;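 further: plate controls were DMSO wells for no effect and camptothecin positive control wells for full effect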
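Compounds are pinned in duplicate onto adhered PC3M cells stably expressing GFP-tagged PTB and incubated 16 h at 37 C. Cells are then fixed, nuclei stained with Hoechst, and PNC-positive cells counted.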
* hit, by the source's call; ? = inconclusive; . = no result shown; ! = a repeat was not active; [ ] = remark or other dose. Unless noted, the call rests on the fitted dose curve; in most records, active means well fitted inhibition curve with a large enough effect (not every such curve was filed as active); inconclusive means small, poorly fitted or top-dose-only effect, or another doubt; inactive means no such curve, though single readings can be large or run the other way. Unless noted, on the % scale 0 is the no-effect control and ±100 the full control effect.

SMILES	HPGD inh	IMPase Li inh	NPSR antagonist	IMPase cell inh	ALDH1A1 block	PNC inhibitor
CC(=O)c1ccc(NC(=O)CO/N=C(\C)c2cccs2)cc1	-16%	2%	4%	.	-18%	-7
Cn1nnnc1SCC(=O)Nc1ccccc1[N+](=O)[O-]	-12%	-5%[38.3 µM]	-1%[46.1 µM]	3	?	-23
CC(C)Nc1nnc(SCc2cc(=O)n3ccsc3n2)s1	.	5%	7%	.	?	.
CCOc1ccc(OCCN2C(=O)NC3(CCCc4ccccc43)C2=O)cc1 (configuration not stated)	-16%	2%[38.3 µM]	-7%[46.1 µM]	5	-11%	?
O=C(c1ccc(F)cc1)N(c1ccccn1)C1CCCCC1	.	19%	-16%	.	?	.
CC1(C)OC(=O)C(=Cc2ccc[nH]2)C(=O)O1	.	.	-8%	.	16µM*	.
CCOC(=O)CC1Sc2ccccc2NC1=S (configuration not stated)	.	.	24%	.	7.9µM*	.
O=C(Nc1ccc(Cl)cc1C(=O)Nc1ccccn1)c1ccco1	?	27%[38.3 µM]	-29%[46.1 µM]	11	-6%	12
CSc1ccc(Cl)c(C(=O)OCC(=O)NCC(C)C)c1	14µM*	-8%[38.3 µM]	-1%[46.1 µM]	-1	-13%	-19
C=CCSc1nc(N)c2c(C)c(C)sc2n1	-13%	-18%[38.3 µM]	3%[46.1 µM]	0	-3%	-11
O=C(C(Cl)Cl)N1CCN(Cc2ccccc2)CC1	-21%	8%	22%	4	1.8µM*	27
O=C(CCn1[nH]c(=O)c2ccccc2c1=O)OC1CCCCC1	?	-18%[38.3 µM]	-15%[46.1 µM]	-5	?	-16
COc1cc(C=C2C(=O)c3ccccc3C2=O)cc(OC)c1OC	.	0%	6%	.	1.6µM*	.
COC(=O)C1=C(C)Nc2nnnn2C1c1ccccc1Cl (configuration not stated)	-9%	-1%	-4%[46.1 µM]	-14	2.5µM*	?
Cc1cc(C(=O)N[C@H](c2ccccc2)[C@@]2(C)C[C@@H]2[C@@H](C)C(=O)Nc2ccc3ccccc3c2)no1	-11%	9%	-25%	.	13µM*	33
O=[N+]([O-])c1ccc(/C=N/N=C/c2ccc([N+](=O)[O-])o2)o1	.	17%	5µM*	.	?	.
CN1CCN(/N=C/c2ccc(N(C)c3ccccc3)cc2)CC1	.	23%	1%	.	1%	.
S=c1[nH]ncn1/N=C/c1ccccn1	-2%	20%[38.3 µM]	-12%[46.1 µM]	3	?	-1
CCOC(=O)C1=C(N)Oc2ccc(Br)cc2C1C(C#N)C(=O)OCC (configuration not stated)	.	-11%	.	.	16µM*	.
COCCCNC(=O)CCCOc1ccccc1	14µM*	-7%[38.3 µM]	-4%[46.1 µM]	5	-11%	?
COC(=O)Cc1cccc2c(=O)c3ccccc3oc12	.	.	14%	.	.	.
CCOC(=O)c1ccc(N=c2sc(C(=O)OC)cc(=O)n2CCCN2CCOCC2)cc1	-18%	17%[38.3 µM]	13µM*!	9	-1%	1
CC(C)(C)n1nnnc1C(c1cccc(C#N)c1)N1CCN2CCCC2C1 (configuration not stated)	1%	16%[38.3 µM]	-11%[46.1 µM]	12	20µM*	16
C/C(=N\NC(=O)c1c(Br)c(C)nn1C)c1ccc(NC(=O)C(C)Oc2ccc(Cl)cc2C)cc1 (configuration not stated)	-13%	5%[38.3 µM]	-24%[46.1 µM]	?	-7%	-6
O=c1c2cc(Cl)ccc2[nH]c(=S)n1Cc1ccco1	-20%	-6%[38.3 µM]	5%[46.1 µM]	1	11µM*	13
SMILES	HPGD inh	IMPase Li inh	NPSR antagonist	IMPase cell inh	ALDH1A1 block	PNC inhibitor
O=C(O)c1cccc(NC(=S)NC(=O)c2ccc(-c3ccccc3)cc2)c1	.	-13%	-34%	.	25µM*	.
CC(C)c1nnc(NC(=O)CSc2nc3ccccc3s2)s1	-22%	-16%[38.3 µM]	-15%[46.1 µM]	4	?	21
CCCn1c(N2CCN(Cc3cccc(C)c3)CC2)nc2c1c(=O)[nH]c(=O)n2C	-8%	7%[38.3 µM]	-5%[46.1 µM]	7	-10%	10
CC(=O)c1ccc(N2CCN(S(=O)(=O)c3ccccc3)CC2)c(F)c1	.	5%	18%	.	?	.
COc1ccc(CCNC(=O)c2ccc(CSc3ccccc3)o2)cc1	.	-1%	-24%	.	3.5µM*	.
CCOc1ccc(-c2nnc(NC(=O)c3ccc(OCC(C)C)c(OC)c3)o2)cc1	-7%	-5%[38.3 µM]	3%[46.1 µM]	-3	3%	88
Cn1c(=O)[nH]c(=O)c2c1nc(N1CCOCC1)n2CCCSc1ncccn1	-10%	-11%[38.3 µM]	0%[46.1 µM]	2	1%	-114*
CC1=C(C(=O)Nc2ccccc2)C2(CCCCC2)C(C#N)=C(SCC(N)=O)N1	-12%	-25%[38.3 µM]	-17%[46.1 µM]	0	-8%	21
CCOc1ccc(C2C(C#N)=C(N)SC(N)=C2C#N)cc1OC	25µM*	?	26%[46.1 µM]	?	?	?
Cc1cc(C)c(C(N)=O)c(Nc2ccc3c(c2)OCCO3)n1	-13%	1%	0%[46.1 µM]	-4	-4%	-100*
COc1ccc(C(=O)NCc2ccc3c(c2)OCO3)cc1	.	1%	10%	.	4%	.
COC(=O)c1ccc(NC(=O)CN2C(=O)CCC2=O)cc1	32µM*	-6%[38.3 µM]	-22%[46.1 µM]	0	?	14
CCOc1cc(/C=C2/SC(=S)N(CC(=O)O)C2=O)ccc1OC(=O)c1cccs1	.	.	-9%	.	.	.
COc1ccc(-c2csc(NC(=S)NC(=O)/C=C/c3ccco3)n2)cc1OC	-23%	-8%	1µM*	.	-5%	-106*
Cc1nc2cncnc2n(Cc2ccccc2Cl)c1=O	.	-21%	.	.	?	.
Cc1ccc(S(=O)(=O)/N=C(/c2ccc(F)cc2)N2CCCCC2)cc1	-9%	0%	-13%[46.1 µM]	5	25µM*	?
O=C(CCCn1c(=S)[nH]c2ccccc2c1=O)N1CCOCC1	-21%	-5%[38.3 µM]	-2%[46.1 µM]	-7	0%	26
Cc1ccc(N2CCN(c3ccc(NC(=O)CCC(=O)O)cc3)CC2)cc1	-4%	-2%	8%	.	-4%	14
COc1ccccc1CNc1nc2nc(C)c(C)c(=O)n2[nH]1	-6%	-11%	-12%[46.1 µM]	-1	?	?
Nc1nc2ccccc2[nH]1	-11%	1%	.	.	20µM*	.
